Laboratory results: PubChem BioAssay (EPA / NIEHS)
Values joined by “and” are separate entries in the source; they are usually repeats but may differ in a detail not shown here. Equal entries are not always repeated. Some compounds were tested as several samples or in several runs, with calls that do not always agree. Active and inactive are the calls of the source. How the source made its calls: active means hit-call score of the fitted dose curve at least 0.9, where 1 is the maximum; inactive means score below 0.9.

How the values were obtained:
[1] = ATG_GLI_CIS: Attagene CIS-FACTORIAL HepG2 Assay for human Zinc Finger Protein GLI1 (AID 2282945); settings: HepG2, Attagene cis-factorial reporter mRNA, GLI element; actives raise or lower the signal
Outline: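 Bidirectional curve fits relative to DMSO, using reporter mRNA levels from RT-PCR plus capillary electrophoresis. Cells were HepG2 transiently carrying cis-regulated reporter constructs, harvested 24 h after dosing.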

[2] = target: Bile acid receptor (Homo sapiens) (UniProt Q96RI1); experiment: ATG_IR1_CIS: Attagene CIS-FACTORIAL HepG2 Assay for human Nuclear Receptor Subfamily 1 Group H Member 4 (NR1H4), IR1 submotif (AID 2282946); settings: IR1 reporter transcription, actives raise or lower the signal
Chain of Bile acid receptor (Homo sapiens) (Q96RI1 whole entry, looked up, the tested form may be a part): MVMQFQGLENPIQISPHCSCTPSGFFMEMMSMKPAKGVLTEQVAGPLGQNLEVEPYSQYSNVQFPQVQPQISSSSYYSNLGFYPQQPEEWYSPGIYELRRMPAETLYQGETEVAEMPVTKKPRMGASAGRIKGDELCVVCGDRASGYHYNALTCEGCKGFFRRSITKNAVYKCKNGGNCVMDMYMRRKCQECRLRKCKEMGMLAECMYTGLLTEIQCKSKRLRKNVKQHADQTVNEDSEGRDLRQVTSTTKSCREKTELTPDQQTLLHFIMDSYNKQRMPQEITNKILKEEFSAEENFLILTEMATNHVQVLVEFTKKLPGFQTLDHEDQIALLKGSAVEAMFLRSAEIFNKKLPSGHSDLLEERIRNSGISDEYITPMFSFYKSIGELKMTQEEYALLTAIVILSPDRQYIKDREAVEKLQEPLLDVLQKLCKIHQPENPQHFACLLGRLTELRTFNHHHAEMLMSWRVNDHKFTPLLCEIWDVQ
Outline: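 Cells (human HepG2) carry transiently transfected cis-promoter reporter transcription units. Compounds are incubated 24 h, total RNA is reverse-transcribed and amplified, and labelled fragments are resolved by capillary electrophoresis. Curves use DMSO as baseline.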

[3] = ATG_GRE_CIS: Attagene CIS-FACTORIAL HepG2 Assay for human Glucocorticoid Response Elements (GRE) (AID 2282947); settings: HepG2 GRE cis-reporter, Attagene multiplex mRNA; actives raise or lower the signal
Outline: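 Assay uses human hepatoma HepG2 cells transfected with cis-promoter reporter units, exposed 24 h. mRNA from reporters detected by RT-PCR plus capillary electrophoresis; DMSO serves as negative control and baseline.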

[4] = ATG_ISRE_CIS: Attagene CIS-FACTORIAL HepG2 Assay for human Interferon Regulatory Factor 1 (IRF1) binding to an Interferon-Stimulated Response Element (ISRE) (AID 2282948); settings: HepG2 ISRE cis-reporter (Attagene), mRNA transcription readout; actives raise or lower the signal
Outline: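 HepG2 cells transiently transfected with multiplexed cis-promoter reporter units; after 24 h compound exposure, reporter mRNA quantified by RT-PCR, FAM labelling, HpaI digestion and capillary electrophoresis. Bidirectional fit versus DMSO baseline.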

[5] = ATG_M_32_CIS: Attagene CIS-FACTORIAL HepG2 Assay for M32 Transcription Factor (Internal Marker) (AID 2282949); settings: HepG2 Attagene cis-factorial M32 reporter, mRNA; actives raise or lower the signal;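 further: background control marker of the multiplexed CIS panel rather than a real target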
Outline: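 Following 24 h chemical exposure of HepG2 cells transiently expressing cis-promoter reporter constructs, reporter transcript levels were determined by RT-PCR with fluorescent labelling and capillary electrophoresis, then fitted bidirectionally against DMSO.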

[6] = ATG_M_06_CIS: Attagene CIS-FACTORIAL HepG2 Assay for M06 Transcription Factor (Internal Marker) (AID 2282950); settings: HepG2 Attagene CIS-FACTORIAL M06 internal marker reporter; actives raise or lower the signal
Outline: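 Measured 24 h post-dosing in transiently transfected HepG2 cells, this internal-marker endpoint reports reporter mRNA via RT-PCR with fluorescent primer extension and capillary electrophoresis. DMSO served as negative control and baseline for bidirectional fitting.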

[7] = target: Hypoxia-inducible factor 1-alpha (Homo sapiens) (UniProt Q16665); experiment: ATG_HIF1a_CIS: Attagene CIS-FACTORIAL HepG2 Assay for human Hypoxia Inducible Factor 1 (HIF1A) (AID 2282951); settings: HepG2 Attagene cis-factorial HIF1a reporter transcription; actives raise or lower the signal
Chain of Hypoxia-inducible factor 1-alpha (Homo sapiens) (Q16665 whole entry, looked up): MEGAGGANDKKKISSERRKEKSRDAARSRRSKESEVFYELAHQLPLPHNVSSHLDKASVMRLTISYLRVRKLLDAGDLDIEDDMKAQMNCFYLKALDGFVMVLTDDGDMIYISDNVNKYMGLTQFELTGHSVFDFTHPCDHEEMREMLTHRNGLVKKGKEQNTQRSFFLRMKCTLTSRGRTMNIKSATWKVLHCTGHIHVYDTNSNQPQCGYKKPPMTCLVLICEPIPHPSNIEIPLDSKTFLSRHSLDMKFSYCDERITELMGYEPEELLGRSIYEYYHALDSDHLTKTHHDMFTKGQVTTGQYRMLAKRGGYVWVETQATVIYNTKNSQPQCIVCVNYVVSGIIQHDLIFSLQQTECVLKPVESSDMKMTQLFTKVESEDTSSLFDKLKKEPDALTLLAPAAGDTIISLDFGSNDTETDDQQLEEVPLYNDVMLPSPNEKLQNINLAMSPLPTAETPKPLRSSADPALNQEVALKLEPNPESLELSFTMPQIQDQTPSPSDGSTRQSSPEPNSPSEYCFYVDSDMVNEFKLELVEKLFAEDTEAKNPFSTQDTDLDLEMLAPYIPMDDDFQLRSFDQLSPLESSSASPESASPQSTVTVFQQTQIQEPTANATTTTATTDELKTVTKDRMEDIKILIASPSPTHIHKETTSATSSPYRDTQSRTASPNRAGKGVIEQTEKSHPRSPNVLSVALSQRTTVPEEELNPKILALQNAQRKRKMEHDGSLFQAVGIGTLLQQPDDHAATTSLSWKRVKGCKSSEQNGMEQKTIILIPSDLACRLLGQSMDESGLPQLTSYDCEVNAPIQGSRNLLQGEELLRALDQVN
Outline: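 In this multiplexed cell assay, HepG2 cells bearing transfected cis reporters are dosed for 24 h and reporter mRNA is read by RT-PCR plus capillary electrophoresis; signal increases and decreases are both scored against DMSO.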

[8] = target: Hepatocyte nuclear factor 6 (Homo sapiens) (UniProt Q9UBC0); experiment: ATG_HNF6_CIS: Attagene CIS-FACTORIAL HepG2 Assay for human Hepatocyte Nuclear Factor 6 (HNF6) (AID 2282952); settings: HepG2 Attagene cis-factorial HNF6 reporter transcription; actives raise or lower the signal
Chain of Hepatocyte nuclear factor 6 (Homo sapiens) (Q9UBC0 whole entry, looked up): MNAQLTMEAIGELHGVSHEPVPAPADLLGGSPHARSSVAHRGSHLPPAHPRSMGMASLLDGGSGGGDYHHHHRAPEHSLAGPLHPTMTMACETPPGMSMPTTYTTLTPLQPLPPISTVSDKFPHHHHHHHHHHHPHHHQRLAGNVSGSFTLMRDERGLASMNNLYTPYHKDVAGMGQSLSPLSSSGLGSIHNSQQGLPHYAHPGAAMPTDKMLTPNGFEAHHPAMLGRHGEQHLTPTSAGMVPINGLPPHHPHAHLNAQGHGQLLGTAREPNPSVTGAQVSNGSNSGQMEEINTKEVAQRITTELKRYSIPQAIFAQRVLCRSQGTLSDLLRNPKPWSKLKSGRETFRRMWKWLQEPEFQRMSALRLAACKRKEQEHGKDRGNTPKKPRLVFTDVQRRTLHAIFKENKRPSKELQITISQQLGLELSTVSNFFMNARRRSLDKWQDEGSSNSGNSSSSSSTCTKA
Outline: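 HepG2 cells transiently transfected with cis-element-driven multiple reporter transcription units, dosed 24 h; reporter mRNA quantified by RT-PCR, FAM primer extension, HpaI digestion and capillary electrophoresis; bidirectional fit versus DMSO baseline.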

[9] = target: Heat shock factor protein 1 (Homo sapiens) (UniProt Q00613); experiment: ATG_HSE_CIS: Attagene CIS-FACTORIAL HepG2 Assay for human Heat Shock Transcription Factor 1 (HSE) (AID 2282953); settings: HepG2 HSE cis-reporter, Attagene RNA transcription; actives raise or lower the signal
Chain of Heat shock factor protein 1 (Homo sapiens) (Q00613 whole entry, looked up): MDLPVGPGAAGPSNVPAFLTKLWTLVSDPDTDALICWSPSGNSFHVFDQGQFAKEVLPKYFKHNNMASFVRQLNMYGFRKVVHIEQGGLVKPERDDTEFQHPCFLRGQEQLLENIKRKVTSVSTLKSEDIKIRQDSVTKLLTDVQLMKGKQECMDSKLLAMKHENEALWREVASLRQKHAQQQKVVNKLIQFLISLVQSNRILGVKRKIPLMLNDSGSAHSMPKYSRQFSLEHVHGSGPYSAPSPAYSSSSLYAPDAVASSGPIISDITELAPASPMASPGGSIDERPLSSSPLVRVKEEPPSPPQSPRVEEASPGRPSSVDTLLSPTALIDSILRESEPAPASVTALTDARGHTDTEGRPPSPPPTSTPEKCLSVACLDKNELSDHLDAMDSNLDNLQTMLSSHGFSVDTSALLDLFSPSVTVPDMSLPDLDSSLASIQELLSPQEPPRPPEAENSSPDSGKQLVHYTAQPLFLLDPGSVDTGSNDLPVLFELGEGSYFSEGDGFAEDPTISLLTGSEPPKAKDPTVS
Outline: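 Reporter mRNA induction in HepG2 is measured 24 h after dosing, using transiently transfected multiplexed cis-regulated reporter units. Signal comes from capillary electrophoresis of labelled RT-PCR products, with DMSO as negative control.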

[10] = ATG_MRE_CIS: Attagene CIS-FACTORIAL HepG2 Assay for human Metal Responsive Element (MRE) (AID 2282954); settings: HepG2 MRE cis-reporter transcription, Attagene multiplex; actives raise or lower the signal
Outline: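 After a 24 h chemical exposure, transiently transfected HepG2 cells yield RNA whose reporter sequences are amplified, FAM-labelled and sized by capillary electrophoresis. Curves are fitted bidirectionally relative to DMSO.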

[11] = ATG_PBREM_CIS: Attagene CIS-FACTORIAL HepG2 Assay for human Phenobarbital-responsive Enhancer Module (PBREM) (AID 2282955); settings: HepG2 PBREM cis-reporter, Attagene multiplexed transcription; actives raise or lower the signal
Outline: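 After a 24 h incubation with test chemical, transfected HepG2 cells yield total RNA; reporter-specific RT-PCR products are fluorescently labelled, HpaI-digested and resolved by capillary electrophoresis against ROX size standards.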

[12] = target: Paired box protein Pax-6 (Homo sapiens) (UniProt P26367); experiment: ATG_Pax6_CIS: Attagene CIS-FACTORIAL HepG2 Assay for human Paired Box 6 (PAX6) (AID 2282956); settings: HepG2 CIS-FACTORIAL PAX6 reporter transcription, RNA readout; actives raise or lower the signal
Chain of Paired box protein Pax-6 (Homo sapiens) (P26367 whole entry, looked up): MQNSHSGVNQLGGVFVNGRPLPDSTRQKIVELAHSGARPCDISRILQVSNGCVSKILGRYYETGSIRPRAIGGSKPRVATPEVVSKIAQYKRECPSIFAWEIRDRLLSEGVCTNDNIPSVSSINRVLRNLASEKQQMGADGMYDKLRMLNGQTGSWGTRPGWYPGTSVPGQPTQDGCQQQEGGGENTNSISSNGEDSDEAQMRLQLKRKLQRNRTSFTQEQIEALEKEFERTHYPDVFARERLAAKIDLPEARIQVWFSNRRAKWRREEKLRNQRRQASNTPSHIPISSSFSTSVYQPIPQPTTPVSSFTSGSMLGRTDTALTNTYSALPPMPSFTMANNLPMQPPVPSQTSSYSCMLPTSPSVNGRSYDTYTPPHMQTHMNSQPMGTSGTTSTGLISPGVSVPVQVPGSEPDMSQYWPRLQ
Outline: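 HepG2 cells transiently transfected with multiplexed cis-promoter reporter units (endogenous TF activity) were dosed for 24 h. Reporter mRNA was quantified by RT-PCR, 6-FAM labeling, HpaI digestion and capillary electrophoresis; bidirectional fitting versus DMSO baseline.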

[13] = ATG_PXRE_CIS: Attagene CIS-FACTORIAL HepG2 Assay for human Pregnane X Receptor Element (PXRE) (AID 2282957); settings: HepG2 Attagene CIS-FACTORIAL PXRE reporter, mRNA; actives raise or lower the signal
Outline: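 HepG2 cells transiently transfected with cis-regulated multiple reporter transcription units; endogenous factor activity measured as reporter mRNA 24 h after dosing. RT-PCR, fluorescent primer extension, HpaI digestion, capillary electrophoresis; bidirectional fit versus DMSO baseline.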

[14] = ATG_PPRE_CIS: Attagene CIS-FACTORIAL HepG2 Assay for human Peroxisome Proliferator-activated Response Element (PPRE) (AID 2282958); settings: HepG2 PPRE cis-element reporter, Attagene transcription factor profiling; actives raise or lower the signal
Outline: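 Multiplexed reporter transcription units under cis-regulatory promoters were transfected into HepG2 cells to capture endogenous factor activity. A 24 h incubation preceded RNA isolation and fluorescent RT-PCR fragment analysis.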

[15] = ATG_RORE_CIS: Attagene CIS-FACTORIAL HepG2 Assay for human RAR-related Orphan Receptor Element (RORE) (AID 2282959); settings: HepG2 Attagene cis-factorial RORE reporter, mRNA; actives raise or lower the signal
Outline: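 Fluorescence intensity of reporter-specific cDNA fragments, separated by capillary electrophoresis, gives the signal. Source: HepG2 liver cells transiently transfected with cis-element reporters and exposed 24 h; DMSO-normalized bidirectional fit.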

[16] = ATG_Sox_CIS: Attagene CIS-FACTORIAL HepG2 Assay for human SRY-box transcription factor (SOX) (AID 2282960); settings: HepG2 Attagene cis-factorial SOX reporter, mRNA; actives raise or lower the signal
Outline: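 After 24 h of chemical treatment, transfected HepG2 reporter cells are lysed for total RNA. Transcript levels come from RT-PCR with labelled primer extension and capillary electrophoresis, analysed bidirectionally versus DMSO.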

[17] = target: Transcription factor Sp1 (Homo sapiens) (UniProt P08047); experiment: ATG_Sp1_CIS: Attagene CIS-FACTORIAL HepG2 Assay for human Specificity Protein 1 (Sp1) (AID 2282961); settings: HepG2 Sp1 cis-reporter transcription, actives raise or lower the signal
Chain of Transcription factor Sp1 (Homo sapiens) (P08047 whole entry, looked up): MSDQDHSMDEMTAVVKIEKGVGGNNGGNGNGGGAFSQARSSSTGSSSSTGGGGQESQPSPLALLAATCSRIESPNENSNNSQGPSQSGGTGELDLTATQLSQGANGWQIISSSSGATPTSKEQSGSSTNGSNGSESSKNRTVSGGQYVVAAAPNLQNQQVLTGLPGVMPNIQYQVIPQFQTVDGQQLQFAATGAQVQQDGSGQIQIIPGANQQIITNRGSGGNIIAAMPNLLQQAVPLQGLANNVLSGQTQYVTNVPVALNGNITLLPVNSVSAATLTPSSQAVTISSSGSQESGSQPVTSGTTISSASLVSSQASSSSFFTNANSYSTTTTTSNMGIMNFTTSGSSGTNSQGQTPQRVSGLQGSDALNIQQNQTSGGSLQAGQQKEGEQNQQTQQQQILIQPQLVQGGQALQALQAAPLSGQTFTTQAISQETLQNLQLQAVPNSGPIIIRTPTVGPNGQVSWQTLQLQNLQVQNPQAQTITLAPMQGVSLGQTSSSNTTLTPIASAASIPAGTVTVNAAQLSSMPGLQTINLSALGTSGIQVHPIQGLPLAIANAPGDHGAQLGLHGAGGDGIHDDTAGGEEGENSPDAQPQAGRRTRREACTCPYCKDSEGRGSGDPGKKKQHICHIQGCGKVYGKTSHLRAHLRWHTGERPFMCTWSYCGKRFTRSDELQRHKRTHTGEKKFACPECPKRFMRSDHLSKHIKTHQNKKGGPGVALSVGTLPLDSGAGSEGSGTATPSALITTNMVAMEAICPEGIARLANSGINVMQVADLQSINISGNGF
Outline: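 Sp1-driven reporter mRNA, read as capillary electrophoresis fluorescence after RT-PCR, in transiently transfected HepG2 cells dosed for 24 h; signal change in either direction relative to DMSO.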

[18] = ATG_SREBP_CIS: Attagene CIS-FACTORIAL HepG2 Assay for human Sterol Regulatory Element Binding (SREBP) (AID 2282962); settings: HepG2 Attagene cis-factorial SREBP reporter, mRNA; actives raise or lower the signal
Outline: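 HepG2 cells transiently transfected with multiplexed cis-element reporter units report endogenous transcription factor activity. After 24 h of chemical exposure, reporter mRNA was quantified by RT-PCR, 6-FAM labelling, HpaI digestion and capillary electrophoresis; bidirectional fits used DMSO as baseline.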

[19] = target: Signal transducer and activator of transcription 3 (Homo sapiens) (UniProt P40763); experiment: ATG_STAT3_CIS: Attagene CIS-FACTORIAL HepG2 Assay for human Signal Transducer and Activator of Transcription 3 (STAT3) (AID 2282963); settings: HepG2, Attagene cis-factorial STAT3 reporter transcription; actives raise or lower the signal
Chain of Signal transducer and activator of transcription 3 (Homo sapiens) (P40763 whole entry, looked up): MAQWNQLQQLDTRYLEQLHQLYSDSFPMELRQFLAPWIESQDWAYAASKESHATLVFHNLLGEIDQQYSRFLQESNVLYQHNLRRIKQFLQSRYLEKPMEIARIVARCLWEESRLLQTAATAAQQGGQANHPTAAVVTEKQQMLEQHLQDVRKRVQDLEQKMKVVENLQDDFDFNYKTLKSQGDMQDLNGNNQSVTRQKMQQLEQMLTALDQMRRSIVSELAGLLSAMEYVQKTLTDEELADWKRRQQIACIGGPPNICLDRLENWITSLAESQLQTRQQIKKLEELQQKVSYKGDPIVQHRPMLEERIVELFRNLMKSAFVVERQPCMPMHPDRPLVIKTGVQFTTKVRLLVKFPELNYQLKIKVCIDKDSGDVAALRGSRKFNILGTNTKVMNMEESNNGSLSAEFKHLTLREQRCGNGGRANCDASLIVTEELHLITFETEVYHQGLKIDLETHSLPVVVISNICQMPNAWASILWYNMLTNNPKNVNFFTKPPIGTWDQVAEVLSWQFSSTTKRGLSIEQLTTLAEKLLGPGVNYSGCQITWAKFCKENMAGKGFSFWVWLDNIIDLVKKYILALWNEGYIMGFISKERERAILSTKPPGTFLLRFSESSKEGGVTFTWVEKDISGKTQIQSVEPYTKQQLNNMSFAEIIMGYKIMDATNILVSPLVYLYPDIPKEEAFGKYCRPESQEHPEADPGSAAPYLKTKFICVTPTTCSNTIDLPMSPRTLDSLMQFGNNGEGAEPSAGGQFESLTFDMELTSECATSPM
Outline: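 After a 24 h compound incubation, total RNA from MRTU-transfected HepG2 cells was converted to cDNA and reporter sequences PCR-amplified, labelled and profiled by capillary electrophoresis. Gain and loss of signal were referenced to DMSO.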

[20] = ATG_TA_CIS: Attagene CIS-FACTORIAL HepG2 Assay for human TA Basal Promoter (AID 2282964); settings: HepG2 Attagene CIS-factorial TA basal promoter reporter; actives raise or lower the signal
Outline: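 Cis-factorial format in HepG2: reporters report endogenous factors, not chimeric Gal4 fusions. After 24 h treatment, reporter transcripts were measured by RT-PCR-capillary electrophoresis fluorescence, analysed bidirectionally versus DMSO.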

Measured: AC50

CC(=O)NC1(c2cccc(F)c2)CCN(CC[C@@]2(c3ccc(Cl)c(Cl)c3)CN(c3ccccc3)C(=O)CO2)CC1
inactive: [2] | [3] | [4] | [5] | [6] | [8] | [19]
active: [1] 50.7 µM | [7] 8.61 µM | [9] 51.6 µM | [10] 45.5 µM | [11] 56.2 µM | [12] 26 µM | [13] 1.42 µM | [14] 55.6 µM | [15] 50.2 µM | [16] 55.9 µM | [17] 44.4 µM | [18] 8.79 µM | [20] 16.8 µM

OC1CCC(C2CCCCC2)CC1 (centres undefined)
inactive: [1] | [2] | [3] | [4] | [5] | [6] | [7] | [9] | [10] | [12] | [13] | [14] | [15] | [16] | [17] | [18] | [19] | [20]
active: [1] 70.6 µM | [2] 100 µM | [4] 73.8 µM and 81.2 µM | [7] 100 µM | [10] 121 µM and 128 µM | [12] 127 µM | [13] 26.7 µM and 25.6 µM and 28.6 µM

CCCOC(=O)c1ccc(O)cc1
inactive: [1] | [2] | [3] | [4] | [5] | [6] | [7] | [8] | [9] | [11] | [12] | [14] | [15] | [16] | [17] | [18] | [19] | [20]
active: [7] 176 µM | [12] 142 µM | [13] 34.2 µM and 60 µM | [14] 77.5 µM | [15] 128 µM | [18] 26.4 µM | [20] 162 µM

c1ccc2cc3c(ccc4ccccc43)cc2c1
inactive: [1] | [2] | [4] | [5] | [6] | [7] | [8] | [9] | [10] | [11] | [12] | [13] | [15] | [16] | [17] | [18] | [19] | [20]
active: [2] 621 nM and 25.4 µM and 1.92 µM | [7] 3.05 µM and 2.3 µM | [9] 120 µM | [13] 8.53 µM and 20.8 µM | [15] 1.44 µM

COCC(C)OCC(C)O (centres undefined)
not listed: [10]
inactive: all other assays above

CCCCCCCCCCCCc1ccccc1S(=O)(=O)O
active: [13] 4.41 µM
inactive: all other assays above

N#C[C@@H]1CC(F)(F)CN1C(=O)CNC1CC2CCC(C1)N2c1ncccn1 (some centres undefined)
active: [13] 75.6 µM
not listed: [11]
inactive: all other assays above

CC#C[C@]1(O)CC[C@H]2[C@@H]3CCC4=CC(=O)CCC4=C3[C@@H](c3ccc(N(C)C)cc3)C[C@@]21C
inactive: [1] | [2] | [3] | [5] | [6] | [11] | [16] | [17] | [18] | [19] | [20]
active: [1] 100 µM and 134 µM | [2] 8.96 µM and 9.17 µM and 10.6 µM | [3] 26.7 µM | [7] 8.4 µM [middle of 4 runs] | [11] 11.5 µM and 4.77 µM and 13 µM | [12] 11.6 µM [middle of 4 runs] | [13] 1.03 µM [middle of 4 runs] | [15] 6.68 µM [middle of 4 runs] | [17] 122 µM and 27.5 µM | [18] 23.9 µM and 91.2 µM and 31.7 µM | [20] 9.11 µM and 8.72 µM and 27.2 µM

CC(C)(C)CC(C)(C)c1ccc(O)c(-n2nc3ccccc3n2)c1
active: [13] 1.15 µM
not listed: [8]
inactive: all other assays above

CC[C@H](c1ccc(O)cc1)[C@@H](CC)c1ccc(O)cc1
inactive: [1] | [2] | [3] | [4] | [5] | [6] | [8] | [9] | [10] | [11] | [12] | [14] | [15] | [16] | [17] | [18] | [19] | [20]
active: [2] 11.1 µM | [4] 11.1 µM and 17.2 µM | [10] 11.1 µM | [13] 3.02 µM [middle of 4 runs]
